Drawing on PubChem BioAssay AID2241 (Broad Institute, 2010), this text covers caspase activation for 21 compounds.

Each structure is given as a SMILES string. The campaign covered roughly 21,000 compounds. About 110 (0.52%) were called active. Many of the other results were omitted from the sample, so actives are more common in it than they were. Unmarked numbers belong to inactive results.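 The calls were made as follows: active = most replicate scores above 10, or exactly half above 10 with mean activity above 10; inconclusive = mean activity below 10 while half the replicates exceed 10; inactive = most replicate scores below 10.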

A short description of the assay: caspase activation in A1-primed MEFs – cell-based, CaspaseGlo luminescence, A1 inhibitor project, primary screen (AID 2241).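 Also: effector caspase 3 and 7 activity cleaving a DEVD luciferin substrate.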 To be noted: MEF A1-2A-BIM cells, caspase-Glo luminescence, 3 h; stronger effect = higher value; percent of clofoctol signal, DMSO as zero; concentration not given here.
For `Cc1ccc(-n2c(C)cc(C=C3C(=O)c4ccccc4C3=O)c2C)cc1`, the caspase activation is -6.47%.
Regarding `C=CCn1c2ccccc2c2nnc(SCCCC(=O)c3ccc(F)cc3)nc21`, the caspase activation was -0.988%.
For `Cn1c(C(=O)NC2CCCC2)cc2oc3ccccc3c21`, the caspase activation was -1.2%.
`C[C@@H]1CN([C@H](C)CO)C(=O)c2cc(NC(=O)c3ccncc3)ccc2O[C@H]1CN(C)Cc1ccc(Oc2ccccc2)cc1`: the caspase activation is -0.569%.
The value for `O=C(NCSc1nc2ccccc2s1)c1ccco1` was 0.614%.
As for `O=C(CC1SC(=NC2CC3C=CC2C3)NC1=O)Nc1ccccc1Cl` (stereo unspecified), the figure is 0.103%.
On to `Cc1ccc(-c2nn(C(C)(C)C)c3ncnc(N)c23)cc1`, for which the caspase activation is 11.3% (active).
For `CN(c1ncnc2c1cnn2-c1ccc(Cl)cc1)C1CCCCC1`, the caspase activation is -2.01%.
The value for `C=CCn1c(SC)nnc1-c1ccc(OC)c(OC)c1` was 0.905%; that for `Cc1noc(C)c1NC(=O)N(C)C[C@@H]1Oc2ccc(NS(C)(=O)=O)cc2C(=O)N([C@H](C)CO)C[C@@H]1C` was -0.083%.
The value for `O=c1oc2ccccc2cc1-c1ccc(Cl)cc1` was -4.58%; that for `CNC(=O)CSc1nc2ccccc2[nH]1` was 0.45%; that for `COc1cc(OC)cc(C(=O)N2CCN=C2c2ccccc2)c1` was 0.196%.
The value for `COc1ccc(OC)c2c(C)cc(=O)[nH]c12` was 0.675%; that for `C=CCn1c(SCc2nnc(SCC(=O)c3ccc(Cl)cc3)o2)nnc1-c1ccccc1` was 0.865%.
Regarding `CCOC(=O)N1CCC(NC(=O)NCc2noc3ccccc23)CC1`, the caspase activation is 0.501%.
The value for `Cc1nc(C2COc3ccccc3O2)ncc1S(=O)(=O)c1ccc(Cl)cc1` (stereo unspecified) was -0.851%.
The value for `CC(C)NC(=O)N(C)C[C@H]1Oc2ccc(N(C)C)cc2C(=O)N([C@@H](C)CO)C[C@H]1C` was 0.193%.
The value for `C[C@@H]1CN([C@H](C)CO)C(=O)c2cc(NC(=O)NC3CCCCC3)ccc2O[C@H]1CN(C)S(C)(=O)=O` was 0.129%; that for `C[C@@H]1CN([C@@H](C)CO)C(=O)c2cc(NS(=O)(=O)c3ccccc3)ccc2O[C@H]1CN(C)CC1CC1` was -0.166%; that for `COc1ccc(NC(=O)Nc2ccc3c(c2)C(=O)N([C@@H](C)CO)C[C@H](C)[C@@H](CN(C)Cc2ccc4c(c2)OCO4)O3)cc1` was 0.747%.
